Shown is part of a subset that was picked to be rich in hits.
12-LOX inh – Primary qHTS assay for inhibitors of human arachidonate 12S-lipoxygenase (ALOX12): Round 2; 1.1% of 580,000 active; AID 1671190, 2021; Potency, µM (highest dose often 108 µM), actives largely listed as inhibitors; purified 12hLO, xylenol orange hydroperoxide absorbance
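Purified human 12hLO (150 nM final) in 25 mM Hepes, 0.01% Triton X-100, pH 7.0 was preincubated 15 min at room temperature with compound. Then 40 uM arachidonic acid was added, 30 min. Hydroperoxide was read by Fe-XO absorbance ratio 573/405 nm.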
Glioma ERSR ind – qHTS for Inducers of the Endoplasmic Reticulum Stress Response (ERSR) in Human Glioma: qHTS; Potency, µM, most hits filed as activators; AID 602332, 2012; 0.02% of 420,000 active; U87-MG GRP78 promoter luciferase reporter, 16 h; further: series mostly up to about 76 µM; nearly all actives have a fitted effect of over 35% in size
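Stably transfected U87-MG human glioma cells carrying a GRP78-based luminescent sensor were seeded at 1000 cells/well, pin-dosed with compounds and incubated 16 h. Luciferase reagent was then added, and end-point luminescence was read after 10 min at room temperature.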
VDR inh – Inhibitors of the vitamin D receptor (VDR): qHTS | AID 504847, 2011 | 0.93% of 400,000 active | Vitamin D3 receptor (Homo sapiens), P11473 | Potency, µM, usual class: inhibitors | VDR-SRC2-3 peptide fluorescence polarization, 2 h
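Signal is fluorescence polarization, reporting how far test compounds block the interaction of VDR with the SRC2-3 coregulator peptide after a 2 h room-temperature incubation.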
G9a inh – qHTS Assay for Inhibitors of Histone Lysine Methyltransferase G9a; AID 504332, 2011; G9a H3K9 monomethylation, AlphaScreen, 2 h; 8.8% of 350,000 active; Histone-lysine N-methyltransferase EHMT2 (Homo sapiens), Q96KQ7; Potency, µM (titrated, usually from 102 µM), usual class: inhibitors; further: nearly all actives have a fitted effect of over 75% in size
Target sequence (Q96KQ7 913-1193 limits assumed): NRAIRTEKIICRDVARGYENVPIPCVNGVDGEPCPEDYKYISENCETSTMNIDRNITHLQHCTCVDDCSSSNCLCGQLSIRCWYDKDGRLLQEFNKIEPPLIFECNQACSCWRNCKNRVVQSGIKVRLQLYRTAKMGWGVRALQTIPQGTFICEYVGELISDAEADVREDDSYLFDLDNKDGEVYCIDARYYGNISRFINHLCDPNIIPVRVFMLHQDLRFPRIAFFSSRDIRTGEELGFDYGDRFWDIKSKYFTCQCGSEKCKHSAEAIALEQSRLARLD
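Chemiluminescent proximity detection of H3K9 monomethylation, read after 10 min bead incubation in the dark. Reaction: 20 nM G9a, 500 nM biotin-H3K9 peptide, 20 uM SAM cofactor, 2 h, room temperature, following 15 min enzyme-compound preincubation.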
Sfp PPTase inh – qHTS Assay for Inhibitors of Bacillus subtilis Sfp phosphopantetheinyl transferase (PPTase) | 3.5% of 310,000 active | 4'-phosphopantetheinyl transferase ffp (Bacillus subtilis), Q9F4F7 | Biochemical Sfp PPTase activity, qHTS | Potency, µM, actives largely listed as inhibitors;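 further: the enzyme is Sfp with the accession as filed and its product quenches rhodamine fluorescence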
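Buffer: 50 mM Hepes-Na pH 7.6, 10 mM MgCl2, 0.01% Nonidet P-40, 0.01% BSA. Enzyme 15 nM, pre-exposed to compound 15 min; substrates then added and fluorescence change tracked over 30 min.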
A number is an active result; - = inactive; ? = inconclusive; . = no result shown; ! = not active in a repeat; [ ] = dose if it differs, or a comment. The call rests on the fitted dose curve; in most records, active means well fitted curve in the direction sought with a large enough effect; inconclusive means small, poorly fitted or top-dose-only effect, or another doubt; inactive means no such curve, though single readings can be large; an effect the other way counts as inactive or inconclusive.

SMILES | 12-LOX inh | Glioma ERSR ind | VDR inh | G9a inh | Sfp PPTase inh
COc1ccccc1CC(=O)N1CCCc2ncc(C(=O)NCCc3ccccc3)cc21 | - | . | . | . | .
COc1ccc(CN(C)CC(=O)N(C)c2ccccc2C(=O)NCc2ccco2)cc1 | - | . | . | . | .
CC(C)(C)c1ccc(C2C3=C(CCCC3=O)NC3=C2C(=O)c2ccccc23)cc1 (configuration not stated) | ? | - | - | 39.8µM | -
O=C(Nc1cccc2cccnc12)c1cccc(S(=O)(=O)N2CCN(Cc3ccccc3)CC2)c1 | - | . | . | . | .
CN(CCO)c1nc(N)c2c(N)nc3c(c2c1C#N)CC(=O)N3C1CCCC1 | . | . | . | ? | 50µM
O=C(O)c1csc(-c2ccccc2)n1 | - | - | - | ? | -
N#C/C(=N\Nc1cccc2ccccc12)c1nnc2n1CCCCC2 | ? | - | - | 1.8µM | ?
O=C(c1ccc(OC(F)F)cc1)n1ccccc1=NC1CCCCC1 | - | . | . | . | .
COc1cc(/C=C2/C(=N)N3N=C(C(C)C)SC3=NC2=O)ccc1OS(=O)(=O)c1ccccc1 | ? | - | 56.2µM | - | -
O=C(C=Cc1ccco1)c1ccco1 | 8.91µM | - | - | . | .
N[C@@H](Cc1c[nH]c2ccccc12)C(=O)O | . | - | - | 8.4µM! | ?
COc1cc(CNC(=O)N2CCN(Cc3ccc(Br)s3)CC2)cc(OC)c1OC | - | . | . | . | .
Cc1ccc(NC(=S)NC(=O)c2ccccc2)cc1NC(=S)NC(=O)c1ccccc1 | 4µM | - | - | ? | 25µM
C=CCn1c(CCn2c3ccccc3c3ccccc32)n[nH]c1=S | - | - | - | ? | -
Cc1ccc2nc(-c3ccncc3)[nH]c2c1 | - | - | - | - | -
OC(C#CCN1CCCC1)c1ccccc1 (configuration not stated) | - | - | - | 45µM | -
O=C1ON=C(c2ccc([N+](=O)[O-])cc2)/C1=C/c1ccccc1O | ? | - | 79.4µM | 79.4µM | 39.8µM
CCC/C=C/c1ccc(CN2C(C)C(=O)N(Cc3cn(Cc4ccco4)nn3)CCS2(=O)=O)cc1 (configuration not stated) | ? | - | . | . | .
CC(C)C(=O)Nc1ccc2[nH]cc(C(C(=O)O)N3CCCCC3)c2c1 (configuration not stated) | - | . | . | . | .
CCCN1CCN(S(=O)(=O)c2ccc(-n3cnnn3)cc2)CC1 | - | - | - | 50µM | -
COc1ccc(-c2nn(-c3ccccc3)cc2C(=O)NC(=S)NNC(=O)c2ccncc2)cc1 | 32µM | - | - | 32µM | -
COc1ccc(Nc2ccc(S(=O)(=O)N3CCCCC3)cc2[N+](=O)[O-])cc1OC | - | - | - | 7.08µM | -
O=C(Cc1ccc(N2CCCC2=O)cc1)N[C@@H](Cc1ccccc1)c1nc2ccccc2[nH]1 | - | . | . | . | .
O=C(NCc1ccccn1)c1ccccc1NS(=O)(=O)c1ccc2[nH]c(=O)[nH]c2c1 | - | . | . | . | .
Cc1cc(C)c(S(=O)(=O)N2CCN(C(=O)N3CCCCC3)CC2)c(C)c1 | - | - | - | - | -
SMILES | 12-LOX inh | Glioma ERSR ind | VDR inh | G9a inh | Sfp PPTase inh
CC(C)(C)n1nnnc1C(c1cccnc1)N(Cc1ccccc1)Cc1ccco1 (configuration not stated) | - | - | - | -[12.7 µM] | -
COC(=O)C1=C(CCc2ccccc2)NC(=O)NC1c1ccc(C#N)cc1 (configuration not stated) | - | - | - | . | .
CCOc1ccc(CN2CCNC(=O)C2CC(=O)N(C)CC2CCOCC2)cc1 (configuration not stated) | - | - | - | ? | -
COc1ccc(C(=O)Nc2ccc(-c3noc([C@@H]4CCCN4CC4CCCCC4)n3)cn2)cc1 | - | . | . | . | .
O=C(c1cnccn1)N1CCC[C@@]2(CCN(c3ccccc3)C2)C1 | ? | - | - | -[12.7 µM] | -
Nn1c(Cc2ccc(Br)cc2)n[nH]c1=S | 28.2µM | - | 89.1µM | 2.24µM | 35.5µM
CCc1sc(NC(=O)COC)nc1-c1ccccc1 | - | - | - | 35µM | -
CNC(=O)CCNC(=O)c1cc(-c2ccc(OC)cc2)nc2ccccc12 | - | . | . | . | .
COc1cc(C(=O)NC2CCCc3c2[nH]c2ccccc32)cc(OC)c1OC (configuration not stated) | 35µM | . | . | . | .
CN(C)c1cccc(C(=O)Nc2nc3ccccc3[nH]2)c1 | ? | - | - | 50µM | -
C[C@@H]1NC(=O)[C@H](CCCN=C(N)N)NC(=O)c2cc([N+](=O)[O-])cc(I)c2NCCC[C@@H](C(N)=O)NC1=O | ? | - | - | 56µM | -
CC(=O)c1cccc(NC(=O)CN(CCc2ccccc2)S(=O)(=O)c2ccccc2)c1 | - | . | . | . | .
Cc1cccc(NC(=S)NN=C2CCCC2)c1 | 14µM | . | . | . | .
CSc1nc2c(=S)[nH]c(=S)[nH]c2s1 | 14µM | - | . | . | .
N#Cc1nc(COc2ccc(Cl)cc2)oc1N1CCCCCC1 | ? | - | - | ? | -
O=c1cc(C(F)(F)F)oc2c1ccc1ccccc12 | - | - | - | - | -
O=C(NNC(=O)c1ccccn1)c1cccc([N+](=O)[O-])c1 | - | - | - | - | -
O=C(CSc1ccc2c(c1)OCCCO2)Nc1cccc2ccccc12 | 16µM | . | . | . | .

Screening results as filed in PubChem.
